Laboratory results published in paper PMC7862700, “An all-to-all approach to the identification of sequence-specific readers for epigenetic DNA modifications on cytosine”.

How the values were obtained:
Test in all cases: DAPPL (digital affinity profiling via proximity ligation, sequencing); 10 mM Tris-HCl pH 7.5, 50 mM NaCl, 1 mM DTT, 4% glycerol, room temperature, 30 min; GST-TFs on glutathione beads, 16-mer random dsDNA library, 0.1% formaldehyde crosslink after washing; high values mean tight binding
FEV = molecular target: T1, FEV (Homo sapiens, UniProt Q99581 1-238); details: protein: recombinant; tags: N-terminal GST; dsDNA, one strand shown
T1 sequence: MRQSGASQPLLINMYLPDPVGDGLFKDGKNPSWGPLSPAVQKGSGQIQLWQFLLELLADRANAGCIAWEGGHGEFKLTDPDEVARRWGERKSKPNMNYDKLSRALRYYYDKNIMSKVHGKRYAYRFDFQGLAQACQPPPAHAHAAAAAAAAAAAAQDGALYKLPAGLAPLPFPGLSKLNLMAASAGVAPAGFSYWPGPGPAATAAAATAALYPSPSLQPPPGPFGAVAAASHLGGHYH
Outline: (§1)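 A tag-only sample was pooled with DNA-barcoded human transcription factors that had been expressed in yeast as GST fusions and captured on glutathione beads. The pools were incubated for 30 min at room temperature with 200 nmole of a random double-stranded 16-mer DNA library in Tris/NaCl/DTT/glycerol buffer, then washed, crosslinked with 0.1% formaldehyde, proximity-ligated (BsaI/T4 ligase, 1 h, 37 °C), PCR-amplified and sequenced on an Illumina NextSeq500. Binding signal is each hexamer's read frequency for a factor divided by its frequency for the tag-only sample.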

ETV5 = ETV5 (Homo sapiens, UniProt P41161 1-510); details: protein: recombinant; tags: N-terminal GST; dsDNA, one strand shown
Outline: as §1

HSF1 = HSF1 (Homo sapiens, UniProt Q00613 1-529); details: protein: recombinant; tags: N-terminal GST; chain copies: 3; dsDNA, one strand shown
Outline: as §1

SPIC = molecular target: T2, SPIC (Homo sapiens, UniProt Q8N5J4 1-248); details: protein: recombinant; tags: N-terminal GST; dsDNA, one strand shown
T2 sequence: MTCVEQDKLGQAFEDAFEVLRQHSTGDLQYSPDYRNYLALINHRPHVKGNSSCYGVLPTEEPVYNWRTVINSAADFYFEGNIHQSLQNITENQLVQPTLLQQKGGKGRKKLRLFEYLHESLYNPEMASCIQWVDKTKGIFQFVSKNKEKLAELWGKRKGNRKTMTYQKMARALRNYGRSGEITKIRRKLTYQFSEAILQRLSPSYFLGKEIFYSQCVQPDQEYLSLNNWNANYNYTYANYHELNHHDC
Outline: as §1

ELF4 = ELF4 (Homo sapiens, UniProt Q99607 1-663); details: protein: recombinant; tags: N-terminal GST; dsDNA, one strand shown
Outline: as §1

ELK4 = molecular target: T3, ELK4 (Homo sapiens, UniProt P28324-2 1-405); details: protein: recombinant; tags: N-terminal GST; dsDNA, one strand shown
T3 sequence: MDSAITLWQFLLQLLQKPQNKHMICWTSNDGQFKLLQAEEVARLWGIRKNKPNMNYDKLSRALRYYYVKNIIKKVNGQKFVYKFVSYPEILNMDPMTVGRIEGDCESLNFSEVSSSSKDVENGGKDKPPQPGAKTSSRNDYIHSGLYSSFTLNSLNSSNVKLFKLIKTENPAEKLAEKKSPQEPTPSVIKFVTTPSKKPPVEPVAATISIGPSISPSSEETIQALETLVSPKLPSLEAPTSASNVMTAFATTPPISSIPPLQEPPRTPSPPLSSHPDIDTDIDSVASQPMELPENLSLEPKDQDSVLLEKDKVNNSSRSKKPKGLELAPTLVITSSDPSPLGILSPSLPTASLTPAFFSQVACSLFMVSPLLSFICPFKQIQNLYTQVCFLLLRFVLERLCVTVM
Outline: as §1

ETV2 = molecular target: T4, ETV2 (Homo sapiens, UniProt O00321 1-342); details: protein: recombinant; tags: N-terminal GST; dsDNA, one strand shown
T4 sequence: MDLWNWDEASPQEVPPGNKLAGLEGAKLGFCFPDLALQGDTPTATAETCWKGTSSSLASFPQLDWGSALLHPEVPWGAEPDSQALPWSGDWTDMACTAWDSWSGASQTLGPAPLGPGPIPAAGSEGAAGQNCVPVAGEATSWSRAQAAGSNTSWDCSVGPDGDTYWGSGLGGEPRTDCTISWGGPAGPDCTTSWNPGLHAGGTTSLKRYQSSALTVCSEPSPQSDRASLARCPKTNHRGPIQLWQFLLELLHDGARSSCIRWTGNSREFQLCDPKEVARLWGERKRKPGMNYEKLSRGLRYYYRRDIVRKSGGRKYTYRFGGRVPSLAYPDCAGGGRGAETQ
Outline: as §1

ELF3 = molecular target: T5, ELF3 (Homo sapiens, UniProt P78545 1-371); details: protein: recombinant; tags: N-terminal GST; dsDNA, one strand shown
T5 sequence: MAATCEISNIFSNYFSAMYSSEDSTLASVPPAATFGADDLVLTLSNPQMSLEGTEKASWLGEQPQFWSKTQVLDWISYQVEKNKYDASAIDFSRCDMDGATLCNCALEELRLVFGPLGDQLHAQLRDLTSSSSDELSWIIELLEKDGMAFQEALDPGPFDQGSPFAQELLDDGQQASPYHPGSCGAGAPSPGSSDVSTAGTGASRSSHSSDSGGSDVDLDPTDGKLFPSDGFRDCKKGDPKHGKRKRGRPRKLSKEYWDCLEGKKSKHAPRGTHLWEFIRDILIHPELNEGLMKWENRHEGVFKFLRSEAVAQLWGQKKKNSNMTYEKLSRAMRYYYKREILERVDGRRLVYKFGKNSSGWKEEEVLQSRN
Outline: as §1

CRX = CRX (Homo sapiens, UniProt O43186 1-299); details: protein: recombinant; tags: N-terminal GST; dsDNA, one strand shown
Outline: as §1

ETV1 = ETV1 (Homo sapiens, UniProt P50549 1-477); details: protein: recombinant; tags: N-terminal GST; dsDNA, one strand shown
Outline: as §1

Chain of ETV1 (P50549 whole entry): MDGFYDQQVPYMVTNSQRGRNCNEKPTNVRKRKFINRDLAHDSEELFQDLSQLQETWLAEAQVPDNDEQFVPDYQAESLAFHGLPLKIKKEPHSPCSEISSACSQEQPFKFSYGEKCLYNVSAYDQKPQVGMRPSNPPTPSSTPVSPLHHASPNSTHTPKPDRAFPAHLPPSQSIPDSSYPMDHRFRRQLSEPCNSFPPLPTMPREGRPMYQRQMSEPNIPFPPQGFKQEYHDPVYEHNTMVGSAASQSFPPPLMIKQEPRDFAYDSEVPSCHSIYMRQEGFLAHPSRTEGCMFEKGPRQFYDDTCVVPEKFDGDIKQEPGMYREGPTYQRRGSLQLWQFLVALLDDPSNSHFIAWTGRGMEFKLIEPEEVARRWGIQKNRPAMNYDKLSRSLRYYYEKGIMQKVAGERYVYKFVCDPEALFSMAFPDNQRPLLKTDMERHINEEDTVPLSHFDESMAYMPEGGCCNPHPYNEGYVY
Chain of HSF1 (Q00613 whole entry): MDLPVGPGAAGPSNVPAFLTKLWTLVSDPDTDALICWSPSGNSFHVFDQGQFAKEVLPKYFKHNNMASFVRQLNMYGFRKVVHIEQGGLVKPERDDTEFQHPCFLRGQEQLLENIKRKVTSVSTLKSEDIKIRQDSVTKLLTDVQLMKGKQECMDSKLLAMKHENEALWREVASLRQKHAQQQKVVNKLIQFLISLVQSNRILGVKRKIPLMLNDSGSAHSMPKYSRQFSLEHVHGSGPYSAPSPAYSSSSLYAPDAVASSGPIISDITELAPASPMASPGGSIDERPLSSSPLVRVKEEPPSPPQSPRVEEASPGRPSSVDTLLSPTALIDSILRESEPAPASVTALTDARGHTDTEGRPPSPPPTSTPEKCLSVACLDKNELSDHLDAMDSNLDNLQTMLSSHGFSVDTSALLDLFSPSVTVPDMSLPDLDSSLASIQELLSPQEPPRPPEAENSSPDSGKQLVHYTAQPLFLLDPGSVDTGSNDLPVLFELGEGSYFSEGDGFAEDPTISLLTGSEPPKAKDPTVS
Chain of ETV5 (P41161 whole entry): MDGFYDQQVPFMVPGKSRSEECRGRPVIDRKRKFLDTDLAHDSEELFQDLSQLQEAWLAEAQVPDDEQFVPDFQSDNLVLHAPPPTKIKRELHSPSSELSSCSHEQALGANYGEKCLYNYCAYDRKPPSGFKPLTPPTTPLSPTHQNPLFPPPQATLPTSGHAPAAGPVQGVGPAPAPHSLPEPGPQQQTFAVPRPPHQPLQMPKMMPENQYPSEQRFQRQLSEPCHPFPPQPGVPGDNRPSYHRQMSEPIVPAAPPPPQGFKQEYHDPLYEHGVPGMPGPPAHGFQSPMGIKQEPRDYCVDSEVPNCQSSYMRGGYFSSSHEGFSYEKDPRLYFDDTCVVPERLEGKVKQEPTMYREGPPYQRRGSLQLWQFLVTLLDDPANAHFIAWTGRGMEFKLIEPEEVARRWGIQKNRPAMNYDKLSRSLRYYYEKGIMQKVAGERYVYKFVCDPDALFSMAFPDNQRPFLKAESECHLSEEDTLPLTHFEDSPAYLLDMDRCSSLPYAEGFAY
Chain of CRX (O43186 whole entry): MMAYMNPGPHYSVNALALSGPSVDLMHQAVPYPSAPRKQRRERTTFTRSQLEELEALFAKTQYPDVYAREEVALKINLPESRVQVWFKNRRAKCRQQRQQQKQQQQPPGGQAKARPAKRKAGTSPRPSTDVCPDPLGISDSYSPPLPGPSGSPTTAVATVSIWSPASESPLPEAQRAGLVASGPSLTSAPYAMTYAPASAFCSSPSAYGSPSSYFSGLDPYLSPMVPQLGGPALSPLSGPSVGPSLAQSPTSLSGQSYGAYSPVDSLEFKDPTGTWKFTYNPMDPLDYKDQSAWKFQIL
Chain of ELF4 (Q99607 whole entry): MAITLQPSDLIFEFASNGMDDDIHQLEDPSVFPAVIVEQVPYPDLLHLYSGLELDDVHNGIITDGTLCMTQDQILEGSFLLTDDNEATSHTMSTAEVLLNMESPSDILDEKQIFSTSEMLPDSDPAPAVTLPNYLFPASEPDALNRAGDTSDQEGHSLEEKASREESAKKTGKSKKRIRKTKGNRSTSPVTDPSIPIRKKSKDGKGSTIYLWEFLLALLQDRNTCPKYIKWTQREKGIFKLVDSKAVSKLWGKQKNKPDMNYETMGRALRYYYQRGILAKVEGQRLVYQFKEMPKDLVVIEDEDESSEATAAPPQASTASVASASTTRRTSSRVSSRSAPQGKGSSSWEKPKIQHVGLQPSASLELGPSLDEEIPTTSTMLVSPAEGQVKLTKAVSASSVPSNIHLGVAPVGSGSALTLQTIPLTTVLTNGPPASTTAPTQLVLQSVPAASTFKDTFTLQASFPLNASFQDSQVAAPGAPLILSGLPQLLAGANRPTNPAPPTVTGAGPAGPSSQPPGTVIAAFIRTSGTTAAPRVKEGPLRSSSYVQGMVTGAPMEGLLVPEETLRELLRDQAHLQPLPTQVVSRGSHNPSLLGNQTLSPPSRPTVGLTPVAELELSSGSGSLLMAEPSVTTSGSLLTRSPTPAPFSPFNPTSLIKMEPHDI

Sequence: AATAGT
- binding signal (FEV): 1.19 fold enrichment (6-mer frequency, TF over GST control)
- binding signal (ETV5): 1.27 fold enrichment (6-mer frequency, TF over GST control)
- binding signal (HSF1): 1.21 fold enrichment (6-mer frequency, TF over GST control)
- binding signal (SPIC): 1.28 fold enrichment (6-mer frequency, TF over GST control)
- binding signal (ELF4): 1.18 fold enrichment (6-mer frequency, TF over GST control)
- binding signal (ELK4): 1.46 fold enrichment (6-mer frequency, TF over GST control)
- binding signal (ETV2): 1.17 fold enrichment (6-mer frequency, TF over GST control)
- binding signal (ELF3): 1.26 fold enrichment (6-mer frequency, TF over GST control)
- binding signal (CRX): 1.19 fold enrichment (6-mer frequency, TF over GST control)
- binding signal (ETV1): 1.17 fold enrichment (6-mer frequency, TF over GST control)
